Test results published in PubChem BioAssay (NCATS).
Results filed as inconclusive are left out. Calls of active or inactive are those of the source. Unless noted, the call rests on the fitted dose curve; in most records, active means well fitted curve in either direction with a large enough effect (not every such curve was filed as active); inconclusive means small, poorly fitted or top-dose-only effect, or another doubt; inactive means flat fitted curve, though single readings scatter.

Columns and labels:
[1] = biological target: Lysosomal acid glucosylceramidase (Homo sapiens) (UniProt P04062); experiment: Glucocerebrosidase-p2 (AID 348; in the data active means potency below about 10 µM; further: potency means the concentration at half of the fitted maximal effect); conditions: purified GBA, blue fluorogenic substrate, 40 min
In short: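 Normal human glucocerebrosidase (0.2 nM) with blue fluorogenic substrate (80 uM final) in citrate/phosphate pH 5.9 with 10mM sodium taurocholate, 0.01% tween-20; 40 min RT, NaOH/glycine stop; fluorescence Ex 365/Em 440; AC50 from a titration from 0.6 nM upwards.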

[2] = AP1 Signaling Pathway (AID 357); conditions: ME-180 AP-1-bla reporter, EGF-induced, beta-lactamase ratio, 5 h; at 7.69 µM (top of the series) unless noted;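 further: ME-180 reporter cells stimulated with EGF at its EC50 level; on the % scale 0 is the no-effect control and ±100 the full control effect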
In short: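 Cells are seeded overnight, exposed to compound titrations and an EC50 level of EGF for 5 hours at 37 °C, then loaded with CCF4 dye for 2.5 hours. Beta-lactamase activity under the AP-1 element is read as a blue/green ratio.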

[3] = NFAT Signaling Pathway (AID 444); conditions: Jurkat NFAT-bla M1, carbachol, beta-lactamase ratio, 5 h; at 7.69 µM (top of the series) unless noted;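 further: carbachol stimulus at about its EC50 of 1 µM final; on the % scale 0 is the no-effect control and ±100 the full control effect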
In short: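 Jurkat cells carrying an NFAT-driven β-lactamase reporter and co-transfected muscarinic M1 receptor were treated with compound plus carbachol (1 uM final, an EC50 level) for 5 h at 37 °C. CCF4 loading followed for 1 h at RT; 460/530 nm ratio gave %activity.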

[4] = Stat Signaling Pathway (AID 446); conditions: ME-180 (cervical carcinoma) SIE beta-lactamase reporter, IL-6 stimulated, 5 h; at 7.69 µM (top of the series) unless noted;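 further: ME-180 cervical cancer cells given 40 pM IL-6 alongside compound; SIE-controlled beta-lactamase reporter measured as 460/530 nm FRET emission ratio; on the % scale 0 is the no-effect control and ±100 the full control effect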
In short: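 Compound effects on IL-6-induced STAT reporter activity were measured in ME-180 cells. After overnight culture, cells were co-treated with 40 pM IL-6 for 5 hrs before beta-lactamase substrate loading at room temperature.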

[5] = biological target: Glucocorticoid receptor (Homo sapiens) (UniProt P04150); experiment: GR-GFP Redistribution (AID 450;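 active means compounds whose dose series gives a full or clear partial fitted curve of increased nuclear translocation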; further: potency means the concentration at half of the fitted maximal effect); conditions: U2OS GR-GFP nuclear translocation, laser cytometry, 2 h
[6] = biological target: Glucocorticoid receptor (Homo sapiens) (UniProt P04150); experiment: GR-EFC Redistribution (AID 451; calls by dose curve; further: potency means the concentration at half of the fitted maximal effect); conditions: CHO-K1 GR-EFC translocation, beta-gal luminescence, 2 h
In short: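 CHO-K1 cells stably expressing nuclear-localized β-gal enzyme acceptor and GR fused C-terminally to the enzyme donor fragment; ligand-driven nuclear translocation restores β-gal by complementation. Compounds titrated up to 46 uM final, 2 h at 37 °C; luminescence read.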

[7] = biological target: Mitogen-activated protein kinase 10 (Mus musculus) (UniProt Q61831); experiment: JNK3 AlphaScreen Assay (AID 530); conditions: JNK3 lysate, c-Jun phosphorylation; series mostly up to 11.4 µM;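 further: kinase came from lysate of stimulated human HepG2 cells; signal reports phosphorylation of biotinylated GST-cJun 1-79 at Ser73 with 10 µM ATP; on the % scale 0 is the no-effect control and ±100 the full control effect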
In short: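 Biotinylated GST-cJun(1-79) served as substrate for JNK3 in HepG2 lysates stimulated with IL-1beta and TNF-alpha. ATP was 10 uM final, pH 7.6. Ser73 phosphorylation was quantified by AlphaScreen (680 nm excitation).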

[8] = biological target: 3',5'-cyclic-AMP phosphodiesterase 4B (Homo sapiens) (UniProt Q07343); experiment: qHTS Assay for Inhibitors of PDE-IV (AID 607; active means well fitted activation curve with a large enough effect in the main read-out, with a control signal flat, not every such curve was filed as active; further: % of control where 0% means no effect); conditions: HEK293 ACTOne CNG channel cells, membrane potential fluorescence; series mostly up to 22.9 µM
In short: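 ACTOne HEK293 cells carry a modified cAMP-gated CNG channel and express endogenous PDE4; plated 1000 cells/well, compounds up to 22.9 uM final. Membrane-potential dye fluorescence (ex 535/em 590) was read; parental cells received 10 uM forskolin + 100 uM RO 20-1724.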

Sequence of 3',5'-cyclic-AMP phosphodiesterase 4B (Homo sapiens) (Q07343 whole entry, looked up): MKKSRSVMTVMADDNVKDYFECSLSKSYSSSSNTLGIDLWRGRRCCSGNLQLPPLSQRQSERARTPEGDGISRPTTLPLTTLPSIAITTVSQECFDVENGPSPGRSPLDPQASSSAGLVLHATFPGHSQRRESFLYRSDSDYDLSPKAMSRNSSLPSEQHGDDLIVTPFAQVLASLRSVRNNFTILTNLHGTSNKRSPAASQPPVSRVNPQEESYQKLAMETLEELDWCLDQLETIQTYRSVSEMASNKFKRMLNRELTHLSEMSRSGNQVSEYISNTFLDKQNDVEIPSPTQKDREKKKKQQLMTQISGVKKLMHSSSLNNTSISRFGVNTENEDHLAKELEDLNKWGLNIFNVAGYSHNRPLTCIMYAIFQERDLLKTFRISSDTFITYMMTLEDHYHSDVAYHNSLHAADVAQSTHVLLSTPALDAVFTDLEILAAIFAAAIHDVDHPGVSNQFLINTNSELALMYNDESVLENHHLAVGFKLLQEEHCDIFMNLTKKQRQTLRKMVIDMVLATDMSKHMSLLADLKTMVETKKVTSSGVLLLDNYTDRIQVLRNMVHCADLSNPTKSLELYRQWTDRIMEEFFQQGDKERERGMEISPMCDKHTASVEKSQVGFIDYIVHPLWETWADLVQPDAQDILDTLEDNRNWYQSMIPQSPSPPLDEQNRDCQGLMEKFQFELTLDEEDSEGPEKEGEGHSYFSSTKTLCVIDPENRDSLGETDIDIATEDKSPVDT
Sequence of Lysosomal acid glucosylceramidase (Homo sapiens) (P04062 whole entry, looked up): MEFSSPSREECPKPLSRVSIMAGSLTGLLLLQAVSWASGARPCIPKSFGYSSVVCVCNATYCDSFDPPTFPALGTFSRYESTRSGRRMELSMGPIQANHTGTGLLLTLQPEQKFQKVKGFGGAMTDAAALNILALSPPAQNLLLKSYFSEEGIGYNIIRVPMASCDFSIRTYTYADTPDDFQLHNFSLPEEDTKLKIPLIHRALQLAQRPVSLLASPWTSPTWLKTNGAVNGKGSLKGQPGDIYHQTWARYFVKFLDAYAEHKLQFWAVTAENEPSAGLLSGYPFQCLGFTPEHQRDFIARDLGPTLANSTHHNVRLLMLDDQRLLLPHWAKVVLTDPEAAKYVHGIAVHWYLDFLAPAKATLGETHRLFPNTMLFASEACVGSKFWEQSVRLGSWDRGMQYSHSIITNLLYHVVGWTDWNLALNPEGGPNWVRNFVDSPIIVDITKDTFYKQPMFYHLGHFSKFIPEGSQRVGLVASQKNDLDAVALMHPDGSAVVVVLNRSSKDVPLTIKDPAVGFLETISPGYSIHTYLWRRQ
Sequence of Glucocorticoid receptor (Homo sapiens) (P04150 whole entry, looked up, the tested form may be a part): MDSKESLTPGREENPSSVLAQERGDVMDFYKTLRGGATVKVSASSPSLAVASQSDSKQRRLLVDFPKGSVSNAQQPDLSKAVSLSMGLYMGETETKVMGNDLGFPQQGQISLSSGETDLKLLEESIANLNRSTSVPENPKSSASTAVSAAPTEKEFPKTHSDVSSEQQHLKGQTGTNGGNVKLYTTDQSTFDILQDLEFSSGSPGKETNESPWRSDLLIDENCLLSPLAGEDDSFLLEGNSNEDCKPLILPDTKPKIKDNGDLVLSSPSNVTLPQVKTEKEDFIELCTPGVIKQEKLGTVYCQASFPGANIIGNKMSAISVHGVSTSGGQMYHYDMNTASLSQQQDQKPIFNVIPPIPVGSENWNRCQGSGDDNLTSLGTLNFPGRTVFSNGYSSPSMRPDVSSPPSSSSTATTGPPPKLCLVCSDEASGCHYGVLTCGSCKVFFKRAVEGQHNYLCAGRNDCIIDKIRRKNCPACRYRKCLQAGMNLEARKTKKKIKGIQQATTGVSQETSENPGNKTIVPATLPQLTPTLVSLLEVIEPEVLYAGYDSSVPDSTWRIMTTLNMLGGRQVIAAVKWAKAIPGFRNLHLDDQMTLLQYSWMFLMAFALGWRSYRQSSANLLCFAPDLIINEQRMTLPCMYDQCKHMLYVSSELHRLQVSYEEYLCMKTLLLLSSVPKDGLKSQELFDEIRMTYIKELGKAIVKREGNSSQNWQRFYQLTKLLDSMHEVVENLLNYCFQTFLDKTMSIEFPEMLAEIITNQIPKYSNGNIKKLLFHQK

NC(=O)NOC[C@@H]1NC(=O)NC1=O
inactive: Potency [1] > 11.4 µM | activity change, negative = inhibition [2] 0.037% | activity change, negative = inhibition [3] 8.44% | activity, negative = inhibition [4] 9.07% | Potency [5] > 46 µM | Potency [6] > 9.22 µM | Potency [7] | Potency [8]

COc1ccc2c(C)cc(C)nc2n1
inactive: Potency [1] > 11.4 µM | activity change, negative = inhibition [2] 0.0891% | activity change, negative = inhibition [3] 9.21% | activity, negative = inhibition [4] 8.73% | Potency [5] > 46 µM | Potency [6] > 9.22 µM | Potency [7] | Potency [8]

C[C@@H](N)/C(N)=N/O
inactive: Potency [1] > 11.4 µM | activity change, negative = inhibition [2] -1.61% | activity change, negative = inhibition [3] 6.7% | activity, negative = inhibition [4] 5.63% | Potency [5] > 46 µM | Potency [6] > 9.22 µM | Potency [7] | Potency [8]

NC(N)=NC[C@H](N)C(=O)O
inactive: Potency [1] > 11.4 µM | activity change, negative = inhibition [2] 1.65% | activity change, negative = inhibition [3] 10.9% | activity, negative = inhibition [4] 0.308% | Potency [5] > 46 µM | Potency [6] > 9.22 µM | Potency [7] | Potency [8]

Cn1c(=S)c2[nH]c(SCCN3C(=O)c4ccccc4C3=O)nc2n(C)c1=O
inactive: Potency [1] > 11.4 µM | activity change, negative = inhibition [2] 0.578% | activity change, negative = inhibition [3] -4.22% | activity, negative = inhibition [4] 2.07% | Potency [5] > 46 µM | Potency [6] > 9.22 µM | Potency [7] | Potency [8]

NC(=O)N/N=C1\CC[C@H](O)C[C@@H]1CC(=O)O
inactive: Potency [1] > 11.4 µM | activity change, negative = inhibition [2] 11.5% | activity change, negative = inhibition [3] 5.67% | activity, negative = inhibition [4] 0.119% | Potency [5] > 46 µM | Potency [6] > 9.22 µM | Potency [7] | Potency [8]

CC(C)[C@H](N=Cc1ccccc1O)C(=O)O
inactive: Potency [1] > 11.4 µM | activity change, negative = inhibition [2] -4.87% | activity change, negative = inhibition [3] 4.44% | activity, negative = inhibition [4] -0.012% | Potency [5] > 46 µM | Potency [6] > 9.22 µM | Potency [7] | Potency [8]

NNS(=O)(=O)c1cc(C(=O)O)cc(C(=O)O)c1
inactive: Potency [1] > 11.4 µM | activity change, negative = inhibition [2] 4.57% | activity change, negative = inhibition [3] 14.9% | activity, negative = inhibition [4] 3.48% | Potency [5] > 46 µM | Potency [6] > 9.22 µM | Potency [7] | Potency [8]

CC(C)CNc1nc2ncnc(N)c2[nH]1
inactive: Potency [1] > 11.4 µM | activity change, negative = inhibition [2] 5.51% | activity change, negative = inhibition [3] 1.95% | activity, negative = inhibition [4] -10.8% | Potency [5] > 46 µM | Potency [6] > 9.22 µM | Potency [7] | Potency [8]

Cc1nc(N)nc2ccccc12
inactive: Potency [1] > 11.4 µM | activity change, negative = inhibition [2] -0.162% | activity change, negative = inhibition [3] 0.491% | activity, negative = inhibition [4] 2.21% | Potency [5] > 46 µM | Potency [6] > 9.22 µM | Potency [7] | Potency [8]

CC(=O)c1ccc(O)c(CN(C2CCCCC2)C2CCCCC2)c1O
inactive: Potency [1] > 11.4 µM | activity change, negative = inhibition [2] -2.68% | activity change, negative = inhibition [3] 16% | activity, negative = inhibition [4] -1.55% | Potency [5] > 46 µM | Potency [6] > 9.22 µM | Potency [7] | Potency [8]

C[C@H](NCCN(C)C)[C@@H]1CCC2C3CCc4cc(O)ccc4[C@H]3CCC21C (some centres undefined)
inactive: Potency [1] > 11.4 µM | activity change, negative = inhibition [2] 3.21% | activity change, negative = inhibition [3] -1% | activity, negative = inhibition [4] -5.94% | Potency [5] > 46 µM | Potency [6] > 9.22 µM | Potency [7] | Potency [8]

COc1ccc2c(c1)[n+]([O-])c(/C(C)=N/NC(N)=S)c(C)[n+]2[O-]
inactive: Potency [1] > 11.4 µM | activity change, negative = inhibition [2] -7.76% | activity change, negative = inhibition [3] 5.82% | activity, negative = inhibition [4] 0.294% | Potency [5] > 46 µM | Potency [6] > 9.22 µM | Potency [7] | Potency [8]

COC(=O)[C@@H]1C(O)[C@@H](C(=O)OC)[C@H](C)N(C)[C@@H]1C (some centres undefined)
inactive: Potency [1] > 11.4 µM | activity change, negative = inhibition [2] 3.71% | activity change, negative = inhibition [3] 14.1% | activity, negative = inhibition [4] -1.12% | Potency [5] > 46 µM | Potency [6] > 9.22 µM | Potency [7] | Potency [8]

Nc1nc2nc3c(nc2c(=O)[nH]1)CN(c1ccc(C(=O)O)cc1)C3=O
inactive: Potency [1] > 11.4 µM | activity change, negative = inhibition [2] -9.73% | activity change, negative = inhibition [3] 13.8% | activity, negative = inhibition [4] -8.98% | Potency [5] > 46 µM | Potency [6] > 9.22 µM | Potency [7] | Potency [8]

Cc1ncc(CSc2ccccc2N)c(CO)c1O
inactive: Potency [1] > 11.4 µM | activity change, negative = inhibition [2] 6.48% | activity change, negative = inhibition [3] 1.52% | activity, negative = inhibition [4] -0.62% | Potency [5] > 46 µM | Potency [6] > 9.22 µM | Potency [7] | Potency [8]

O=C(O)CCC(=O)c1ccc[nH]1
inactive: Potency [1] > 11.4 µM | activity change, negative = inhibition [2] -0.936% | activity change, negative = inhibition [3] 3.55% | activity, negative = inhibition [4] 3.5% | Potency [5] > 46 µM | Potency [6] > 9.22 µM | Potency [7] | Potency [8]

O=C(O)CCCc1ccc2ccccc2c1
inactive: Potency [1] > 11.4 µM | activity change, negative = inhibition [2] -3.28% | activity change, negative = inhibition [3] -9.96% | activity, negative = inhibition [4] 3.96% | Potency [5] > 46 µM | Potency [6] > 9.22 µM | Potency [7] | Potency [8]
